40 molecules from PubChem BioAssay (NCI) can be followed below.

This is part of a sample that, as a whole, favours compounds with a hit. Of some 79,000 tested, about 15% had one in any assay. Unmarked numbers belong to inactive results. Active and inactive are the calls of the source. Rule as the data show it: active = growth inhibition above about 70%; inactive = the rest.

This assay can be described thus: NCI Yeast Anticancer Drug Screen. Data for the mec2-1 strain (AID 157). The note with it: S. cerevisiae mec2-1 strain, at 50.0 µM, stronger effect = higher value. On the procedure: Growth inhibition of yeast strains with defined genetic alterations is measured as a screen for potential anti-cancer activity. Selected strains with alterations in DNA damage repair or cell cycle control were exposed to compounds and growth inhibition was measured relative to vehicle treated controls. The strain used in this assay is mec2-1
On to `O=C1CN(c2ccccc2)C(=O)CN1/N=C/c1ccc[nH]1`, for which the growth inhibition is -7.55%.

On to `COc1ccc(NC(=O)C(=O)Cc2ccc([N+](=O)[O-])c([N+](=O)[O-])c2CC(=O)C(=O)Nc2ccc(OC)cc2OC)c(OC)c1`, for which the growth inhibition is -36.1%.

With `COc1ccc(/C=C/C(=O)c2ccccc2)cc1`, the growth inhibition is -18.1%.

For `Brc1cccc(-c2nnc(-c3ccc4ccccc4c3)o2)c1`, the growth inhibition was -29.5%.

In the case of `CSc1ncc2c(C#N)c3ccccn3c(=O)c2n1`, the growth inhibition is -7%.

Take `O=CCS`: the growth inhibition was 4.85%.

For `CCOc1cc2c(cc1OC)c[n+](C)c1c3cc(OC)c(OC)cc3ccc21`, the growth inhibition was 10.9%.

As for `NNC(=O)/C(NC(=O)c1ccccc1)=C(\N)c1cccc([N+](=O)[O-])c1`, the growth inhibition is -30.4%.

For the molecule `CCCCn1cnc2c(N)ncnc21`, the growth inhibition was -7.75%.

Consider `O=C(Nc1ccc(Cl)cc1[N+](=O)[O-])Oc1ccc(-c2ccccc2)cc1`, for which the growth inhibition was 58.5%.

For `Cc1cc(C)c(N(C)C(=O)CCC(=O)O)c(Br)c1`, the growth inhibition was -3.05%.

With `O=[N+]([O-])c1ccc(N=Cc2ccccc2O)c(O)c1`, the growth inhibition was -4.05%.

`Cc1cccc(CCSCCc2cccc(C)[n+]2[O-])[n+]1[O-]`: the growth inhibition is -2.45%.

Consider `O=C(O)C1(c2ccccc2)CC1`, for which the growth inhibition was -7%.

As for `Cc1ccc(SS(=O)(=O)c2ccc([N+](=O)[O-])cc2)cc1`, the growth inhibition is 12.4%.

Consider `COc1cc2c(c(OC)c1OC)-c1ccc(OC)c(=O)cc1C(NC(=O)COc1ccccc1)CC2` (stereo not given), for which the growth inhibition is -28.6%.

In the case of `CC(C)CCNCC(C)(C)OC(=O)c1ccc([N+](=O)[O-])cc1`, the growth inhibition was 19.2%.

On to `CC1(C)CN(CCO)C(C)(C)CN1CCO`, for which the growth inhibition is 7.35%.

Regarding `O=C(Nc1ccccc1)OC1C(OC(=O)c2ccccc2)OC(COC(=O)c2ccccc2)C1OC(=O)c1ccccc1` (stereo not given), the growth inhibition is 0.75%.

For the molecule `COc1ccc(C(C)=O)cc1CCCOC(C)=O`, the growth inhibition was -1.35%.

On to `Cc1[nH]c(=O)nc2nc3ccc(Cl)cc3c(NCCNCCO)c12`, for which the growth inhibition was -42.4%.

For `COc1ccc2ccccc2c1C(Cc1ccccc1)NCCO` (stereo not given), the growth inhibition was -20.4%.

For the molecule `CCOC(=O)c1nnc2cc(-c3ccccc3)nn2c1C`, the growth inhibition is 0.6%.

Regarding `CCN(CC)c1ccc(N=C2C=CC(=O)C(C)=C2)c(C)c1`, the growth inhibition was -14.6%.

Take `CC(C)CC(NC(=O)CCCCCl)C(=O)O` (stereo not given): the growth inhibition was -4.65%.

Turning to `O=C(Cc1n[nH]c(=S)nc1CC(=O)c1cccnc1)c1cccnc1`, the growth inhibition is 12.2%.

Take `NC(=S)N/N=C1/CCCC/C1=N/O`: the growth inhibition is 33.1%.

With `C/C(CCn1[nH]c(=O)ccc1=O)=N\O`, the growth inhibition is -19.2%.

For the molecule `Cc1cccc(N=N/C(=N\NC(=O)c2cc(Cl)ccc2O)c2ccc(N(CCC#N)CCC#N)cc2C)c1`, the growth inhibition was -1%.

For the molecule `O=C(/C=C\c1ccc([N+](=O)[O-])cc1)c1ccccc1`, the growth inhibition is -6.1%.

For `O=C1c2ccccc2OCC1/C=N/O` (stereo not given), the growth inhibition was -24.1%.

Take `Cc1ccc(N=Nc2c(O)c(C(=O)O)cc3ccccc23)c(S(=O)(=O)O)c1`: the growth inhibition is -8.35%.

Take `CNC(=S)SC(=S)NC`: the growth inhibition was 8.3%.

On to `COc1cc(C(c2cc3c(cc2O)OCO3)N2CCCC2)cc(OC)c1OC` (stereo not given), for which the growth inhibition is 17.9%.

In the case of `N#CC(c1cc2c(cc1Br)OCO2)N1CCOCC1` (stereo not given), the growth inhibition was 19.4%.

On to `OCCN(CCO)c1cc(/C=C/c2c3ccccc3cc3ccccc23)nc2ccccc12`, for which the growth inhibition was 95.9% (active).

For `CC(CC(C)(C)C)C(=O)NC(N)=O` (stereo not given), the growth inhibition is -4.05%.

On to `CC(C)CCCC(C)C1CCC2C3CCC4=CCCCC4(C)C3CCC12C` (stereo not given), for which the growth inhibition is 33%.

As to `CCOC(=O)/C=C\[C@H]1OC(C)(C)O[C@H]1[C@H](O)[C@H]1COC(C)(C)O1`, the growth inhibition is -14.1%.

Consider `O=C1/C(=C/c2ccc(Br)cc2)CCC/C1=C\c1ccc(Br)cc1`, for which the growth inhibition was 13%.
